# Laboratory results: PubChem BioAssay (NCI)
# The panel holds about 79,000 compounds, 15% with a hit somewhere; the sample as a whole holds those more often. Unmarked numbers belong to inactive results. The source made the active and inactive calls. No stated cut-off is given here; in the data, active means growth inhibition above about 70%; inactive means the rest.
# What was measured:
# [1] = NCI Yeast Anticancer Drug Screen. Data for the rad50 strain (AID 155);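 further: 0% = growth of vehicle-only cultures of the same strain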; conditions: S. cerevisiae rad50 strain growth inhibition, hits give high values
# How it was run: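 Relative growth inhibition (compound vs vehicle) was measured in yeast with a defined repair-gene alteration.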
# [2] = NCI Yeast Anticancer Drug Screen. Data for the mec2-1 strain (AID 157); conditions: S. cerevisiae mec2-1 strain, hits give high values
# How it was run: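 Mutant yeast (mec2-1) grown with compound; growth inhibition relative to vehicle control reported.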
# [3] = NCI Yeast Anticancer Drug Screen. Data for the sgs1 mgt1 strain (AID 161);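 further: 0% = growth of cultures given vehicle only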; conditions: S. cerevisiae sgs1 mgt1 strain, hits give high values
# How it was run: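 Compounds are added to genetically altered yeast, and growth is compared with cultures given vehicle alone to give percent inhibition.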
# [4] = NCI Yeast Anticancer Drug Screen. Data for the cln2 rad14 strain (AID 165);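 further: 0% = growth equal to vehicle treated cultures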; conditions: S. cerevisiae cln2 rad14 strain, hits give high values
# How it was run: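 Readout is yeast growth inhibition versus vehicle-treated controls, using a strain with cln2 and rad14 alterations exposed to compound.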
# [5] = NCI Yeast Anticancer Drug Screen. Data for the bub3 strain (AID 167); conditions: S. cerevisiae bub3 mutant strain, hits give high values
# How it was run: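 Screening used yeast with an engineered genetic alteration affecting cell cycle control. Compound-exposed cultures were compared with vehicle cultures, and reduced growth was taken as inhibition.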
# [6] = NCI Yeast Anticancer Drug Screen. Data for the mlh1 rad18 strain (AID 175); conditions: S. cerevisiae mlh1 rad18 strain growth inhibition, hits give high values
# How it was run: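 Genetically defined yeast (DNA repair-deficient) exposed to compounds; growth inhibition determined relative to vehicle.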
# [7] = at 5.0 µM (retest, dose inferred, filed as 0.5)
# [8] = at 50.0 µM (retest, dose inferred, filed as 5.0)
SMILES,"growth inhibition [1, 7] [%]","growth inhibition [1, 8]",growth inhibition ([1]; at 50.0 µM),"growth inhibition [2, 7] [%]","growth inhibition [2, 8]",growth inhibition ([2]; at 50.0 µM),"growth inhibition [3, 7] [%]","growth inhibition [3, 8]",growth inhibition ([3]; at 50.0 µM),"growth inhibition [4, 7] [%]","growth inhibition [4, 8]",growth inhibition ([4]; at 50.0 µM),"growth inhibition [5, 7] [%]","growth inhibition [5, 8]",growth inhibition ([5]; at 50.0 µM),"growth inhibition [6, 7] [%]","growth inhibition [6, 8]",growth inhibition ([6]; at 50.0 µM)
CCCCCCCCCCCCNCC#N,8,18%,89.9% (active),11,10%,72.2% (active),-2,17%,85.1% (active),0,15%,48.4%,4,52%,83.5% (active),5,29%,93% (active)
O=C1/C(=C/c2cccc([N+](=O)[O-])c2)Sc2scc(-c3ccc([N+](=O)[O-])cc3)[n+]21,7,97% (active),85.2% (active),-3,98% (active),62%,6,97% (active),94.9% (active),-15,97% (active),59.1%,-18,98% (active),93.1% (active),11,97% (active),93.8% (active)
O=C1OC(c2ccccc2)(c2ccc(-c3ccc(O)cc3)cc2)c2ccccc21 (configuration not stated),6,95% (active),95.6% (active),3,97% (active),97.6% (active),-1,97% (active),96.8% (active),6,96% (active),95.3% (active),8,96% (active),95.8% (active),7,96% (active),96.7% (active)
Cc1cc(NCCO)nc2c1ccc1ccccc12,5,9%,53.9%,3,-2%,35.6%,3,16%,46%,-2,23%,16.6%,-3,16%,19%,2,28%,61.2%
COc1ccc(C(c2c(O)c3ccccc3oc2=O)N2CCOCC2)cc1 (configuration not stated),-30,-14%,-8.2%,-10,-6%,-3.1%,-13,-29%,-34.9%,-19,-17%,76.5% (active),-14,22%,-14%,-34,-30%,-12%
CCOC(=O)C1(C#N)C(c2ccccc2)CC(O)(c2ccc([N+](=O)[O-])cc2)C(C(=O)c2ccc([N+](=O)[O-])cc2)C1c1ccccc1 (configuration not stated),-10,-25%,15.6%,5,-12%,14.3%,-8,0%,-6.4%,-18,-17%,31.4%,-13,2%,6%,1,-3%,21.2%
Cc1cc(Br)c2ccccc2c1N,1,69%,88.3% (active),2,39%,54.2%,0,74% (active),94.2% (active),-1,42%,84.8% (active),1,22%,75% (active),-3,44%,90.2% (active)
CN1C(=O)[C@@H]2N(N(C)C1=O)[C@@]1(Br)C(=O)N(C)C(=O)[C@@]21Br,18,78% (active),92.5% (active),4,57%,79% (active),18,84% (active),87.8% (active),4,24%,67.8%,1,53%,94.5% (active),14,91% (active),97.8% (active)
O=C(O)CCC12CCCCC1=NC1(CCCCC1)NC2=O (configuration not stated),2,6%,10.6%,-2,-1%,44.6%,3,4%,72.7% (active),4,3%,18.1%,1,2%,67%,1,7%,55.6%
